PubChem BioAssay AID1159580 (chemical genetic matrix, 2015)
“And” between values parts separate entries of the source, which are not always exact repeats. Equal entries are not always repeated. Hit rate of the full screen: of about 5,500 compounds, about 2,000 (36%) were called active. About 18% were inconclusive and are not listed. Rule as the data show it: active = normalized growth mostly below about 0.91 (no sharp cut-off); inconclusive = no clear call, values can overlap the other calls; inactive = mostly above about 0.92. Some of the results follow.

Assay: chemical genetic growth profiling, strain panel (AID 1159580);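 also: tested at 20 µM; growth read once vehicle control cultures reached saturation at 30 °C; 1 = growth at the plate median or of vehicle wells; lower values mean less growth of the strain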
Conditions: S. cerevisiae deletion strains, growth OD

Measured: normalized growth

O=C(CCBr)N1CCN(C(=O)CCBr)CC1
inactive: locus YAL013W, strain DEP1, hits give low values 1 | locus YAL021C, strain ccr4, hits give low values 1.02 | locus YAL026C, strain drs2, hits give low values 1.01 | locus YAL030W, strain snc1, hits give low values 1.02 | locus YBL061C, strain skt5, hits give low values 1.02 | locus YBR009C, strain hhf1, hits give low values 1.02 | locus YBR021W, strain FUR4, hits give low values 0.998 | locus YBR023C, strain chs3, hits give low values 1.03 | locus YBR171W, strain sec66, hits give low values 1.04 | locus YBR229C, strain ROT2, hits give low values 1 | locus YBR231C, strain swc5, hits give low values 1.02 | locus YBR279W, strain paf1, hits give low values 1.02 | locus YCL011C, strain gbp2, hits give low values 1.02 | locus YCL016C, strain dcc1, hits give low values 1.02 | locus YCL029C, strain bik1, hits give low values 1 | locus YCL061C, strain MRC1, hits give low values 1.01 | locus YCL069W, strain vba3, hits give low values 1.02 | locus YCR088W, strain abp1, hits give low values 1.01 | locus YDL005C, strain med2, hits give low values 1.02 | locus YDL035C, strain GPR1, hits give low values 1.01 | locus YDL040C, strain nat1, hits give low values 1.02 | locus YDL074C, strain BRE1, hits give low values 1 | locus YDL101C, strain DUN1, hits give low values 1.01 | locus YDL134C, strain PPH21, hits give low values 1.01 | locus YDL185W, strain tfp1, hits give low values 0.988 | locus YDL192W, strain arf1, hits give low values 1.01 | locus YDR001C, strain nth1, hits give low values 1.01 | locus YDR069C, strain doa4, hits give low values 1.02 | locus YDR101C, strain arx1, hits give low values 1.01 | locus YDR137W, strain rgp1, hits give low values 1.05 | locus YDR159W, strain sac3, hits give low values 1.01 | locus YDR162C, strain NBP2, hits give low values 1.01 | locus YDR195W, strain ref2 1.02 | locus YDR297W, strain sur2, hits give low values 1.02 | locus YDR318W, strain mcm21, hits give low values 0.996 | locus YDR334W, strain swr1, hits give low values 1.02 | locus YDR335W, strain msn5, hits give low values 1.02 | locus YDR388W, hits give low values 0.995 | locus YDR392W, strain spt3, hits give low values 1.03 | locus YDR502C, strain sam2, hits give low values 0.998 | locus YEL003W, strain gim4, hits give low values 1.02 | locus YEL037C, strain rad23, hits give low values 1.01 | locus YEL061C, strain CIN8 (second series), hits give low values 1.02 | locus YEL061C, strain CIN8, hits give low values 1 | locus YER015W, strain faa2, hits give low values 1.02 | locus YER016W, strain bim1, hits give low values 1.02 | locus YER110C, hits give low values 0.993 | locus YER111C, strain swi4, hits give low values 1.02 | locus YER155C, strain BEM2 (second series), hits give low values 1.02 | locus YER155C, strain BEM2, hits give low values 1.01 | locus YER167W, strain BCK2, hits give low values 1.01 | locus YFR010W, strain ubp6, hits give low values 1.01 | locus YGL078C, strain dbp3, hits give low values 0.995 | locus YGL086W, strain mad1, hits give low values 0.991 | locus YGL167C, strain pmr1, hits give low values 1.02 | locus YGL173C, strain kem1, hits give low values 1.02 | locus YGL227W, strain vid30, hits give low values 1.02 | locus YGL240W, strain doc1, hits give low values 1.02 | locus YGL248W, strain PDE1, hits give low values 1 | locus YGL253W, strain hxk2, hits give low values 1 | locus YGR135W, strain pre9, hits give low values 0.99 | locus YGR229C, strain SMI1, hits give low values 0.99 | locus YGR252W, strain gcn5, hits give low values 0.934 | locus YHR013C, strain ard1, hits give low values 1.04 | locus YHR027C, strain rpn1, hits give low values 1.01 | locus YHR030C, strain SLT2, hits give low values 1.01 and 1 | locus YHR079C, strain IRE1 (second series), hits give low values 0.995 | locus YHR079C, strain IRE1, hits give low values 0.997 | locus YHR094C, strain hxt1, hits give low values 0.996 | locus YHR129C, strain ARP1, hits give low values 1.01 | locus YHR142W, strain chs7, hits give low values 1.02 | locus YHR200W, strain rpn10, hits give low values 0.994 | locus YIL066C, strain RNR3, hits give low values 1.02 | locus YIL073C, strain SPO22, hits give low values 1.04 | locus YIL125W, strain kgd1, hits give low values 0.987 | locus YIR030C, strain dcg1, hits give low values 1 | locus YJL092W, strain hpr5, hits give low values 1.01 | locus YJL095W, strain BCK1 (second series), hits give low values 1.01 | locus YJL095W, strain BCK1, hits give low values 1.01 and 0.998 | locus YJL115W, strain asf1, hits give low values 1 | locus YJL129C, strain trk1, hits give low values 1.02 | locus YJL134W, strain LCB3, hits give low values 1.01 | locus YJL154C, strain vps35, hits give low values 1.02 | locus YJL164C, strain tpk1, hits give low values 1.02 | locus YJL166W, strain qcr8, hits give low values 1.02 | locus YJL168C, strain set2, hits give low values 0.998 | locus YJL187C, strain SWE1 (second series), hits give low values 1.02 | locus YJL187C, strain SWE1, hits give low values 1.02 | locus YJR043C, strain POL32, hits give low values 1.01
